Test results published in PubChem BioAssay (NCATS).
Records with an inconclusive call do not appear. Active and inactive are the calls of the source. The call rests on the fitted dose curve; in most records, active means well fitted curve in the direction sought with a large enough effect; inconclusive means small, poorly fitted or top-dose-only effect, or another doubt; inactive means no such curve, though single readings can be large; an effect the other way counts as inactive or inconclusive.

biological target: Arylsulfatase A (Homo sapiens) (UniProt P15289); assay: qHTS screen for enhancers of Arylsulfatase A (ASA1): LOPAC Validation Assay (AID 720538); conditions: ASA enzyme activity, LOPAC qHTS enhancer assay; series mostly up to 57.5 µM; activity change, positive = activation: at the top concentration; further: potency means the concentration at half of the fitted maximal effect; on activity change, positive = activation: 0% is about no effect
Procedure, shortened: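 MLD patient fibroblasts (SV40, ASA-I179S), 1536-well; adhere 6 hrs; cpd 48h, 37 degree C, 5% CO2; pNCS 0.5mM final in lysis buffer, 14h RT; stop 1N NaOH final; fluor. Ex525/Em598.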

Chain of Arylsulfatase A (Homo sapiens) (P15289 whole entry, looked up): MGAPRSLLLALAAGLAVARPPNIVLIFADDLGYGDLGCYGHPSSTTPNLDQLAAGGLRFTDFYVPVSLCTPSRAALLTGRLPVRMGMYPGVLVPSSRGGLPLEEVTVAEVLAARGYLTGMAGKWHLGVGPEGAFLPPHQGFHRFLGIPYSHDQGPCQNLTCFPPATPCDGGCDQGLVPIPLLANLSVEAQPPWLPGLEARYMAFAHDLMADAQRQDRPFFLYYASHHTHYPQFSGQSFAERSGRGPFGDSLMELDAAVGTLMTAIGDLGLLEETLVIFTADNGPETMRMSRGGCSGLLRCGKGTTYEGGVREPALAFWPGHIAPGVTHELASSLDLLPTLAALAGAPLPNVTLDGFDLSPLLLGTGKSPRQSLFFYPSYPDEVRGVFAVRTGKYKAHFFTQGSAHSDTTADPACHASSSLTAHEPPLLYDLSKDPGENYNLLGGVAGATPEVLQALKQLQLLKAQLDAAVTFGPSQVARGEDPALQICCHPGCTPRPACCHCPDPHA

Structure (SMILES)	outcome	Potency	activity change, positive = activation
CC(C)NCC(O)c1cc(O)cc(O)c1 (centres undefined)	inactive; inhibitor; fitted 8.4921 uM	–	–
COC(=O)[C@@H](N)Cc1ccc(O)c(O)c1	–	33.8 µM (active)	–
CC[N+](C)(C)c1cccc(O)c1	inactive	–	–
COc1cc(C(=O)OCCCN2CCCN(CCCOC(=O)c3cc(OC)c(OC)c(OC)c3)CC2)cc(OC)c1OC	–	–	10.1% (inactive)
CC(C)(Oc1ccc(CCNC(=O)c2ccc(Cl)cc2)cc1)C(=O)O	–	–	-3.07% (inactive)
Cc1nnc(SCC2=C(C(=O)O)N3C(=O)[C@@H](NC(=O)Cn4cnnn4)[C@H]3SC2)s1	–	–	17.7% (inactive)
Cc1cccc(C)c1NC(=O)C(C)N (centres undefined)	–	–	-24% (inactive)
CN(C)C(=O)Oc1ccc[n+](C)c1	–	–	-5.23% (inactive)
CCCN1C[C@H](CSC)C[C@@H]2c3cccc4[nH]cc(c34)C[C@H]21	–	–	-25.1% (inactive)
NC(Cc1ccc(Cl)cc1)C(=O)O (centres undefined)	inactive; inhibitor; fitted 5.3582 uM	–	–
COc1ccc2c(c1OC)C(=O)O[C@@H]2[C@H]1c2c(cc3c(c2OC)OCO3)CCN1C	inactive	–	–
CN1CCN(CC(=O)N2c3ccccc3C(=O)Nc3cccnc32)CC1	–	–	-15.9% (inactive)
CCN(CC)CCOCCOC(=O)C1(c2ccccc2)CCCC1	inactive	–	–
CCCCCN(CCCCC)C(=O)C(CCC(=O)O)NC(=O)c1ccc(Cl)c(Cl)c1 (centres undefined)	inactive; inhibitor; fitted 8.4921 uM	–	–
O=C(CCCN1CCC(O)(c2cccc(C(F)(F)F)c2)CC1)c1ccc(F)cc1	–	–	-21.6% (inactive)
CN(C)CCOC(=O)COc1ccc(Cl)cc1	inactive; inhibitor; fitted 8.4921 uM	–	–
Fc1ccc(C(c2ccc(F)cc2)N2CCN(C/C=C/c3ccccc3)CC2)cc1	inactive	–	–
CCCC(C(=O)OCCN(CC)CC)(c1ccccc1)c1ccccc1	inactive; inhibitor; fitted 8.4921 uM	–	–
CC(C)[N+](C)(CCOC(=O)C1c2ccccc2Oc2ccccc21)C(C)C	–	–	-26.6% (inactive)
O=C(O)CCCCCCCC(=O)O	–	–	-37.3% (inactive)
N[C@@H](COP(=O)(O)O)C(=O)O	–	–	-7.77% (inactive)
COCCc1ccc(OCC(O)CNC(C)C)cc1 (centres undefined)	inactive	–	–
Cc1cc(C)c(/C=C2\C(=O)Nc3ccccc32)[nH]1	–	–	3.07% (inactive)
CC1=NS(=O)(=O)c2cc(Cl)ccc2N1	–	–	-0.953% (inactive)
CCNC(=O)N1CCN(CCCC(c2ccc(F)cc2)c2ccc(F)cc2)CC1	inactive	–	–

system: not listed separately; assay: qHTS for compounds that reverse cellular toxicity of Amyloid beta (A-beta) peptide in yeast: LOPAC Validation Assay (AID 720559); conditions: yeast expressing A-beta; series mostly up to 46.1 µM; growth rescue, positive = activation: at the top concentration;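 further: plate controls were DMSO for no effect and equimolar ferric chloride plus clioquinol rescue for full effect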
Procedure, shortened: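 Medium dispensed, compounds pinned, A-beta yeast suspension added; plates held at 30 C for 48 hr; absorbance measured at 600 nm to gauge growth; values scaled between DMSO and FeCl3/clioquinol (equimolar) controls.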

Structure (SMILES)	growth rescue, positive = activation
NC1=NCC2c3ccccc3Cc3ccccc3N12 (centres undefined)	-6.8% (inactive)
O=C1NCN(c2ccccc2)C12CCN(CCCC(c1ccc(F)cc1)c1ccc(F)cc1)CC2	4.33% (inactive)
C[C@]12CCC(=O)C=C1CC[C@@H]1[C@@H]2CC[C@@]2(C)[C@H]1CC[C@]2(O)C(=O)CO	0.682% (inactive)
Brc1c(NC2=NCCN2)ccc2nccnc12	7.41% (inactive)
O=C1CC2(CCCC2)CC(=O)N1CCCCN1CCN(c2ncccn2)CC1	-1.87% (inactive)
CCn1cc(C(=O)O)c(=O)c2cc3c(cc21)OCO3	-3.76% (inactive)
NC(=O)c1ncn([C@@H]2O[C@H](CO)[C@@H](O)[C@H]2O)c1O	-1.22% (inactive)
COC(=O)[C@H]1[C@H]2C[C@@H]3c4[nH]c5cc(OC)ccc5c4CCN3C[C@H]2C[C@@H](OC(=O)c2cc(OC)c(OC)c(OC)c2)[C@@H]1OC	-3.79% (inactive)
CN(C)C(=O)Oc1cccc([N+](C)(C)C)c1	-4.52% (inactive)
Nc1nc(N)c2nc(-c3ccccc3)c(N)nc2n1	-8.77% (inactive)
O=C(O)CN(CCOCCOCCN(CC(=O)O)CC(=O)O)CC(=O)O	-2.77% (inactive)

system: not listed separately; assay: qHTS for Activators of Parkin Expression: LOPAC Validation Assay (NLuc Reporter) (AID 720572); conditions: Parkin promoter NanoLuc reporter cells, luminescence; series mostly up to 46.1 µM; activation: at the top concentration
Procedure, shortened: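 NLuc signal, read 10 min after reagent and following a prior FLuc read, is normalized to DMSO (0) and positive controls (100%). Cells: neuronal Parkin-promoter coincidence reporter line; compounds tested 7-point, 24 h, 37 C, 5% CO2.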

Structure (SMILES)	activation
COC(=O)[C@@H](N)Cc1ccc(O)c(O)c1	2.67% (inactive)
NC1=NCC2c3ccccc3Cc3ccccc3N12 (centres undefined)	5.46% (inactive)
O=C1NCN(c2ccccc2)C12CCN(CCCC(c1ccc(F)cc1)c1ccc(F)cc1)CC2	-1.1% (inactive)
C[C@]12CCC(=O)C=C1CC[C@@H]1[C@@H]2CC[C@@]2(C)[C@H]1CC[C@]2(O)C(=O)CO	-6.02% (inactive)
Brc1c(NC2=NCCN2)ccc2nccnc12	3.7% (inactive)
O=C1CC2(CCCC2)CC(=O)N1CCCCN1CCN(c2ncccn2)CC1	-2.38% (inactive)
CCn1cc(C(=O)O)c(=O)c2cc3c(cc21)OCO3	-5.86% (inactive)
NC(=O)c1ncn([C@@H]2O[C@H](CO)[C@@H](O)[C@H]2O)c1O	-3.22% (inactive)
COC(=O)[C@H]1[C@H]2C[C@@H]3c4[nH]c5cc(OC)ccc5c4CCN3C[C@H]2C[C@@H](OC(=O)c2cc(OC)c(OC)c(OC)c2)[C@@H]1OC	28.9% (inactive)
CCCCCN(CCCCC)C(=O)C(CCC(=O)O)NC(=O)c1ccc(Cl)c(Cl)c1 (centres undefined)	16.6% (inactive)
CN(C)C(=O)Oc1cccc([N+](C)(C)C)c1	2.55% (inactive)
Nc1nc(N)c2nc(-c3ccccc3)c(N)nc2n1	-6.81% (inactive)
O=C(O)CN(CCOCCOCCN(CC(=O)O)CC(=O)O)CC(=O)O	-1.16% (inactive)
CC(C)[N+](C)(CCOC(=O)C1c2ccccc2Oc2ccccc21)C(C)C	-1.47% (inactive)
Cc1cc(C)c(/C=C2\C(=O)Nc3ccccc32)[nH]1	-8.37% (inactive)
CCNC(=O)N1CCN(CCCC(c2ccc(F)cc2)c2ccc(F)cc2)CC1	-9.81% (inactive)

system: not listed separately; assay: qHTS for Activators of Parkin Expression: LOPAC Validation Assay (FLuc Reporter) (AID 720573); conditions: Cell line, PRKN promoter firefly luciferase reporter, vehicle wells = 0, positive control = 100%; series mostly up to 46.1 µM; activation: at the top concentration
Procedure, shortened: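 Cells seeded, 24 h; compounds pinned, 7-pt dose response; 24 h at 37 C/5% CO2; volume reduced; FLuc reagent 10 min RT; luminescence read. Normalization: DMSO = 0, positive control = 100%.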

Structure (SMILES)	activation
COC(=O)[C@@H](N)Cc1ccc(O)c(O)c1	-24.8% (inactive)
NC1=NCC2c3ccccc3Cc3ccccc3N12 (centres undefined)	-1.64% (inactive)
COc1cc(C(=O)OCCCN2CCCN(CCCOC(=O)c3cc(OC)c(OC)c(OC)c3)CC2)cc(OC)c1OC	15.5% (inactive)
O=C1NCN(c2ccccc2)C12CCN(CCCC(c1ccc(F)cc1)c1ccc(F)cc1)CC2	-14.1% (inactive)
CC(C)(Oc1ccc(CCNC(=O)c2ccc(Cl)cc2)cc1)C(=O)O	6.09% (inactive)
C[C@]12CCC(=O)C=C1CC[C@@H]1[C@@H]2CC[C@@]2(C)[C@H]1CC[C@]2(O)C(=O)CO	-10.5% (inactive)
Brc1c(NC2=NCCN2)ccc2nccnc12	-1.08% (inactive)
O=C1CC2(CCCC2)CC(=O)N1CCCCN1CCN(c2ncccn2)CC1	-6.79% (inactive)
CCn1cc(C(=O)O)c(=O)c2cc3c(cc21)OCO3	-10.8% (inactive)
NC(Cc1ccc(Cl)cc1)C(=O)O (centres undefined)	-2.47% (inactive)
COc1ccc2c(c1OC)C(=O)O[C@@H]2[C@H]1c2c(cc3c(c2OC)OCO3)CCN1C	-3.99% (inactive)
NC(=O)c1ncn([C@@H]2O[C@H](CO)[C@@H](O)[C@H]2O)c1O	-1.48% (inactive)
O=C(CCCN1CCC(O)(c2cccc(C(F)(F)F)c2)CC1)c1ccc(F)cc1	-9.67% (inactive)
CN(C)C(=O)Oc1cccc([N+](C)(C)C)c1	7.77% (inactive)
O=C(O)CN(CCOCCOCCN(CC(=O)O)CC(=O)O)CC(=O)O	-10.4% (inactive)
N[C@@H](COP(=O)(O)O)C(=O)O	-0.629% (inactive)
Cc1cc(C)c(/C=C2\C(=O)Nc3ccccc32)[nH]1	17.2% (inactive)
